Screening results from PubChem BioAssay.
Most compounds without a hit are left out; they make up all but 1.5% or so of the library.
PrPC surface inh: reduces human prion protein on the cell surface. P04156. inhibition, % at 13.8 µM. 370,000 compounds, 0.43% hits. cell surface PrPC, TR-FRET read-out; in the data active = inhibition above about 24%; note: 0% = median of the test wells and 100% = reference compound wells
TcdB inh: inhibitors of Clostridioides difficile toxin B glycohydrolase. TcdB glycohydrolase enzymatic assay, plate reader. P18177. AID 652162. 350,000 compounds, 0.24% hits. inhibition, % at 9.99 µM; in the data active = inhibition above about 10%
CCHFV vOTU inh: CCHFV vOTU protease inhibition; AID 651958; Pep-AMC fluorescence; 370,000 compounds, 0.55% hits; inhibition, % at 11.5 µM; in the data active = inhibition above about 30%; note: 0% = vehicle wells with enzyme and 100% = no enzyme wells
VHR inh abs: blocks human VHR1 dual specificity phosphatase. inhibition, % at 13.3 µM. AID 1654. P51452. 290,000 compounds, 0.52% hits. recombinant VHR phosphatase, pNPP absorbance; in the data active = inhibition above about 50%
PriA SSB inh: inhibitors of Klebsiella pneumoniae PriA binding to SSB C-terminal tail; AlphaScreen SSBct-PriA binding, biotinylated peptide; inhibition, % at 33 µM; 430,000 compounds, 0.6% hits; AID 1272365; in the data active = inhibition mostly above about 37%, no sharp cut-off; inactive = mostly below about 20%;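 note: plate controls were negative control peptide for no effect and reference peptide for full effect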
BH1578 lux ind: inducers of Vibrio cholerae quorum light production without autoinducers; AID 588436; V. cholerae BH1578 lux reporter, luminescence, 6 h; activation, % at 18.7 µM; 350,000 compounds, 0.16% hits; in the data active = activation mostly above about 9.7%, no sharp cut-off
Active calls of the source: *; i = inactive; . = no result shown; + = active, no number; ! = repeats disagree.

SMILES | PrPC surface inh | TcdB inh | CCHFV vOTU inh | VHR inh abs | PriA SSB inh | BH1578 lux ind
CSc1ccccc1C(=O)Nc1nc(-c2ccccc2)c(C(C)=O)s1 | . | . | . | . | 21 | .
CC[C@@H](C)[C@H](NC(=O)OC(C)(C)C)c1nnc(S(=O)(=O)Cc2cc(C)ccc2C)o1 | 5 | . | 9 | 4 | -37 | i
Cc1onc(-c2ccccc2Cl)c1C(=O)Nc1cnn(Cc2ccccc2)c1 | 6 | 13* | 2 | 16 | -16 | 0
O=[N+]([O-])c1ccc(NNC(=S)NC2CCS(=O)(=O)C2)c([N+](=O)[O-])c1 (stereo not drawn) | . | . | . | . | 51* | .
CCN(c1cccc(C)c1)S(=O)(=O)c1ccc2c(c1)CCN2C(C)=O | -6 | . | 2 | 8 | 0 | i
CC1(C)CC(=O)c2sc(NC(=O)CCCSc3ccc(F)cc3)nc2C1 | . | . | . | . | -6 | .
CCc1cccc(CC)c1NC(=O)c1cccc(N)c1 | 4 | . | -4 | 56* | -6 | 0
O=C(NC(=S)Nc1ccccc1N1CCCCC1)c1cccs1 | 11 | . | 2 | 2 | 19 | i
CN(C)c1ccc(-c2ccnc3c2CC(C)(C(=O)Nc2cccc(OC(F)(F)F)c2)O3)cc1 (stereo not drawn) | -1 | 0 | 4 | . | . | -1
CCOc1cccc2sc(N(CCCN(C)C)C(=O)c3ccc(S(=O)(=O)N(C)Cc4ccccc4)cc3)nc12 | -24 | 0 | 4 | 4 | 38*! | i
CSC1CC2CCC(C1)N2C(=O)Cn1ncccc1=O (stereo not drawn) | . | . | . | . | -6 | .
O=C(CSc1nnc(-c2ccccc2Cl)o1)N1CCCC1 | -6 | 3 | 7 | 56* | -5 | -1
CCn1nc(NC(=O)C(C)C)c2cc3cccc(C)c3nc21 | -8 | 1 | 6 | 56* | -9 | 1
CCC1CCCCN1CCCNC(=O)c1ccc2nc(N3CCC(C)CC3)sc2c1 (stereo not drawn) | -7 | 1 | 17 | 51* | 9 | 0
CCOc1ccc(N/C(SCc2cccc([N+](=O)[O-])c2)=C(/C#N)C(N)=O)cc1 | 7 | 3 | -1 | 16 | 9 | 0
CC1=NCCN1S(=O)(=O)c1cc([N+](=O)[O-])ccc1Cl | -23 | -2 | -3 | 1 | 35*! | i
Cc1ccc(C(=O)Nc2scc(-c3ccccc3)c2C(=O)O)cc1 | -1 | 12* | 7 | . | 0 | i
O=C(Nc1ccc2c(c1)OCO2)N1CCN(c2ccc(F)cc2)CC1 | 9 | 0 | -2 | 57* | 4 | -1
COc1cc(CNc2ccc3[nH]c(=O)[nH]c3c2)cc(Br)c1OCc1ccccc1F | -5 | 0 | 25 | -14 | -5 | 0
COc1cc(/C=C/C(=O)c2ccc([N+](=O)[O-])o2)ccc1O | -3 | 12* | 5 | . | 32 | i
Cc1cc(N/N=C/c2cccc(Br)c2)nc2ccccc12 | 7 | . | -1 | -2 | . | 1
CC(C)[C@H](NC(=O)[C@@H]1Cc2ccccc2CN1)C(=O)NC1CCCCC1 | 2 | 0 | 11 | -2 | -9 | i
CCc1ccc(C2=NNC(=Nc3cccc(S(=O)(=O)N(C)C)c3)SC2)cc1 | 18 | 0 | 8 | -10 | 42* | 0
O=C(NCCOc1ccccc1)NCc1ccc(C(=O)c2ccsc2)s1 | . | . | . | . | -12 | .
O=C(COC(=O)c1c[nH]c2ccccc12)NC1CCCC1 | 0 | 0 | 12 | . | 1 | i
SMILES | PrPC surface inh | TcdB inh | CCHFV vOTU inh | VHR inh abs | PriA SSB inh | BH1578 lux ind
C=CCSc1nnc(-c2cccc3ccccc23)o1 | -5 | -1 | 0 | . | 89* | 1
CNc1cc(N2CCCCCC2)ccc1[N+](=O)[O-] | -21 | . | -4 | 19 | 27 | i
O=S(=O)(Nc1ccc(O)cc1)c1cccc2cccnc12 | -7 | 11* | -2 | -4 | -1 | 0
CC1(C)Cc2nc(N3CCCC3)c(C#N)cc2CO1 | 1 | 4 | -154 | 12 | -17 | .
COc1cccc(CN2CC(C(=O)N3CCOCC3)CCC2=O)c1 (stereo not drawn) | -2 | 2 | 13 | 53* | -13 | 7
COc1ccc(NC(=O)c2c(OC)cccc2OC)c(OC)c1 | -12 | . | 6 | 5 | 67* | i
O=[N+]([O-])c1ccc(-c2cn3c(n2)SCC3)cc1 | -43 | 6 | 7 | . | 5 | -1
Brc1cc2cccnc2c2ncccc12 | . | . | . | . | 151* | .
COc1ccc(NC(=O)c2cc(C)nc3ccccc23)c(OC)c1 | -5 | 12* | -3 | 40 | 2 | -4
Cc1ccc(NC(=S)NC(=O)c2sc3ccccc3c2Cl)c(C(=O)O)c1 | . | . | . | 12 | . | .
Cc1cc2cc(CNC(=S)NC(C)(C)C)ccc2[nH]1 | . | . | . | . | 51 | .
CCC(CO)Oc1cc(NCc2cc(C)cc(C)c2)c2ncn(C(C)C)c2c1 (stereo not drawn) | 1 | -1 | 8 | . | 55* | i
CC(=O)N(CCN(C)C)c1nc2ccc(Br)cc2s1 | . | . | . | . | 5 | .
CCN(C(=O)COC(=O)c1cc(-c2ccccc2)nc2ccc(Br)cc12)C1CCS(=O)(=O)C1 (stereo not drawn) | 15 | 1 | 8 | -21 | 0 | i
Cc1ccc(N2CC(C(=O)Nc3onc4c3CSC4)CC2=O)cc1 (stereo not drawn) | . | . | . | . | -13 | .
O=C(NCCc1cccc(Cl)c1)C1CCC(=O)N(Cc2ccc(Cl)cc2)C1 (stereo not drawn) | -2 | 1 | 12 | 59* | -4 | 0
CS(=O)(=O)c1ccc(CC(=O)Nc2nnc(-c3cc(Cl)sc3Cl)o2)cc1 | . | . | . | . | +! | .
Cc1nnc(C2CCN(C(=O)c3sc(-n4cccc4)nc3C)CC2)s1 | . | . | . | . | -3 | .
CCOC(=O)Cn1c(C(F)(F)F)nc2nc(Cl)c(Cl)nc21 | -8 | 12* | -77 | . | -2 | 2
Cc1ccsc1CCC(=O)N1CCC(S(=O)(=O)c2nncn2C)CC1 | . | . | . | . | -9 | .
COC(=O)[C@]12C[C@H](CC(=O)NCc3cccc(C(F)(F)F)c3)C(=O)N(Cc3cccc4ccccc34)C1=C[C@H](C(C)C)O[C@@H]2C1CC1 | -1 | . | 21 | . | . | .
Cc1ccc(N2C(=O)C3Sc4[nH]c(=O)sc4C(c4ccccc4)C3C2=O)cc1 (stereo not drawn) | 9 | . | -3 | 20 | 11 | +
CCCC(=O)NCCc1ccc2c(c1)CCCN2CCC | . | . | . | . | 28 | .
O=C(Nc1ccc(F)c(C(F)(F)F)c1)C1CCCN1c1nc2ccccc2o1 (stereo not drawn) | . | . | . | . | -6 | .
CN(Cc1ccccc1)c1oc(COc2ccccc2F)nc1C#N | -3 | 0 | 2 | -9 | 51* | 0
SMILES | PrPC surface inh | TcdB inh | CCHFV vOTU inh | VHR inh abs | PriA SSB inh | BH1578 lux ind
CCOc1ccc(CC(=O)Nc2nccs2)cc1 | 3 | 1 | -5 | 22 | -4 | -1
CCC(=O)OCC(=O)Nc1cc(C)c(C)cc1[N+](=O)[O-] | -23 | 1 | 2 | 51* | 11 | i
Cc1c(CNC(=O)c2ccc(S(N)(=O)=O)cc2)sc2nc(-c3ccc(F)cc3)cn12 | . | . | . | . | -3 | .
Cc1ncoc1C(=O)NC1CC(C)(C)Cc2c1cnn2-c1ccc(F)cc1 (stereo not drawn) | 10 | 1 | -2 | 53* | -20 | -1
CC(C)(C)OC(=O)N1CCN(CCNS(=O)(=O)Cc2cccc(F)c2)CC1 | . | . | . | . | -19 | .
COc1cc([N+](=O)[O-])cc(C=NNC(=O)Cn2cncn2)c1O | . | . | . | . | 23 | .
